Reference: PubChem BioAssay AID2634 (National Center for Advancing Translational Sciences (NCATS), 2010)
Results filed as inconclusive are left out. Activity calls are given as the source filed them.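 The calls were made as follows: active = compounds whose potency, the dose giving half inhibition, is below 20 µM; inconclusive = compounds meeting neither the active nor the inactive rule; inactive = potency over 20 µM or below 50% inhibition when unfitted.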

molecular target: Integrin alpha-IIb (Homo sapiens) (UniProt P08514); test: Platelet Adhesion Secondary Assay for Inhibitors of Platelet Integrin alphallb-beta3; settings: human platelet adhesion to fibrinogen, calcein fluorescence; at 30 µM, stronger effect = higher value unless noted
Excerpt: NIH Molecular Libraries Probe Production Network [MLPCN] NIH Chemical Genomics Center [NCGC] MLPCN Grant: 1 R03 MH083257-01 Assay Provider: Barry Coller, Rockefeller University NCGC Assay Overview: The alphaIIbbeta3 receptor plays a vital role in hemostasis and thrombosis, where receptor deficiency causes the hemorrhagic disorder, Glanzmann thrombasthenia, and uncontrolled receptor activation causes thrombosis and blood vessel occlusion. Small molecule inhibitors of alphaIIbbeta3, tirofiban and eptifibatide, have undesirable side effects thought to arise from conformational changes in alphaIIbbeta3. These changes transiently activate the receptor to cause spontaneous platelet aggregation and thrombus formation. […] This secondary assay measures the binding of human plates to fibrinogen, an extracellular matrix protein (Blue et al., 2008). Platelets were loaded with a fluorescent dye, calcein, and added to fibrinogen-coated plates. Following incubation, unbound platelets were removed by washing and bound platelets were detected by measuring fluorescence intensity. Inhibitors of alphaIIbbeta3 block platelet binding to fibrinogen and result in a decrease in fluorescence intensity.
NCGC Assay Protocol Summary: Human fibrinogen (50 ug/mL) in Tris/saline (100 mM NaCl, 50 mM Tris/HCl, pH 7.4; American Diagnostica, Stamford, CT) was added to black, clear-bottom, untreated polystyrene, nonsterile 384-well microtiter plate wells (Corning no. 3711; Acton, MA) using a peristaltic microplate dispenser (WellMate; Matrix, Hudson, NH). After incubating at 22 C for 1 hour, plates were washed 4 times with Tris/saline using an automated plate washer (ELX405; Bio-Tek, Winooski, VT), and wells were then blocked with HBMT (138 mM NaCl, 12 mM NaHCO3, 10 mM HEPES, 2.7 mM KCl, 0.4 mM NaH2PO4, 0.1% glucose, 0.35% BSA, pH 7.4) for at least 1 hour. After 2 additional washes, 15 uL HBMT was allowed to remain in each well. Compounds were added to the wells with a liquid handling robot (MiniTrak V; PerkinElmer, Wellesley, MA) using a pin tool (VP Scientific, San Diego, CA) that added 0.1 uL compound in DMSO. Fifteen microliters 5E11/L calcein-labeled platelets were then added (2.5E11/L final concentration). After 1 hour of adhesion, wells were washed 4 times with HBMT-CaCl2/MgCl2 and the plates were read by an Envision (Perkin Elmer) to detect calcein fluorescence (490 nm excitation and 515 nm emission). Positive controls consisted of wells containing platelets without compounds. Negative controls were wells containing platelets and known inhibitors of alphaIIbbeta3, including mAbs 7E3 and 10E5, and EDTA. Reference Blue R, Murcia M, Karan C, Jirouskova M, and Coller BS. Application of high-throughput screening to identify a novel alphaIIb-specific small- molecule inhibitor of alphaIIbbeta3-mediated platelet interaction with fibrinogen. Blood. 2008, 111(3):1248-56

Chain of Integrin alpha-IIb (Homo sapiens) (P08514 whole entry, looked up): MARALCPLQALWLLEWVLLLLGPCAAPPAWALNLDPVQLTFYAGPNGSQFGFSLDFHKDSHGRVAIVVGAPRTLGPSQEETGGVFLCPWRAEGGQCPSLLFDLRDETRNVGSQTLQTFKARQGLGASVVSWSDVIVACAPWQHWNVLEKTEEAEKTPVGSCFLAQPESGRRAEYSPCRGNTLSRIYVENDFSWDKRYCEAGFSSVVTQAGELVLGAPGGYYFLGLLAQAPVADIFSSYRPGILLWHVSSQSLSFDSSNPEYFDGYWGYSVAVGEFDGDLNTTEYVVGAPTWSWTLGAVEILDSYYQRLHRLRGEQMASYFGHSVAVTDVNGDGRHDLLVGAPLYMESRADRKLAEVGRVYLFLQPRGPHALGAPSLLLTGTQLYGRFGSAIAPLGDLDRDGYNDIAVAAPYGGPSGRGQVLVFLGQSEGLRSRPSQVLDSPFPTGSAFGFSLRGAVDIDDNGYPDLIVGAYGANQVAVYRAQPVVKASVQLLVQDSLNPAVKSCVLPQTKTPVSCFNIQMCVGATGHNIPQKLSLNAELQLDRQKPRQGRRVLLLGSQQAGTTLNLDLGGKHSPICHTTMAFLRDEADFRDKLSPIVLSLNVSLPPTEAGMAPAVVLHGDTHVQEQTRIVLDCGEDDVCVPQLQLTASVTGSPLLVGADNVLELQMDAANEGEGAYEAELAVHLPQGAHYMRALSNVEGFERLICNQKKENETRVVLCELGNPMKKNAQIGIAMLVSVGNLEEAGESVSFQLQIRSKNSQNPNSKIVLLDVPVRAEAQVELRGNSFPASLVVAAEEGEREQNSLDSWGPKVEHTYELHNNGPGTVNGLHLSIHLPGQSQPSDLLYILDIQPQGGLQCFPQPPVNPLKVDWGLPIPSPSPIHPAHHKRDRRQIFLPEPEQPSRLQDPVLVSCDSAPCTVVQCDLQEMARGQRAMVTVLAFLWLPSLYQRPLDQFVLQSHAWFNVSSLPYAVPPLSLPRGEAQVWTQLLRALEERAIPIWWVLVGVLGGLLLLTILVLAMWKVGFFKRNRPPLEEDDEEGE

Row | Compound | inhibition | outcome
1 | Cc1nn2c(=O)cc(N3CCNCC3)nc2s1 | 20% (inactive) | 
2 | CCc1nn2c(=O)c(C)c(N3CCNCC3)nc2s1 | 55% [inhibition, at 100 µM, stronger effect = higher value] | inactive
3 | CCc1nn2c(=O)cc(N3CCNCC3)nc2s1 | 35% (inactive) | 
4 | CCc1nn2c(=O)cc(N3CCN(C)CC3)nc2s1 | 23% (inactive) | 
5 | CCc1nn2c(=O)c(F)c(N3CCNCC3)nc2s1 | 41% [inhibition, at 100 µM, stronger effect = higher value] | inactive
